Data on 22 compounds can be found in PubChem BioAssay (Tox21).

Experiment [1] can be described thus: A CellTox Green Cytotoxicity Assay to monitor cytotoxicity in HEK293 cells - 32 hour (AID 1224881). Further: nearly all actives have a fitted effect of over 40% in size. Further: potency means the concentration at half of the fitted maximal effect. The method in brief:
(§1)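 Nonlytic real-time cytotoxicity: HEK293 + CellTox Green reagent plated, 5 h preincubation, pintool compound addition (23 nL in DMSO), 37 C for 40 h, fluorescence measured at successive time points.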

Experiment [2] is described as follows: A CellTox Green Cytotoxicity Assay to monitor cytotoxicity in HepG2 cells - 0 hour (AID 1224882). Further: nearly all actives have a fitted effect of over 35% in size. The method in brief: (§2)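 Read-out is fluorescence of a cyanine dye excluded from live cells that stains DNA of dead HepG2 cells, with signal proportional to cytotoxicity. Plates were read at 0, 8, 16, 24, 32 and 40 h after compound addition.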
A short description of experiment [3]: A CellTox Green Cytotoxicity Assay to monitor cytotoxicity in HEK293 cells - 8 hour (AID 1224884). Further: nearly all actives have a fitted effect of over 35% in size. Further: potency means the concentration at half of the fitted maximal effect. The method in brief:
as §1

Experiment [4] in a line: qHTS RealTime-Glo MT Cell Viability Assay in HepG2 cells - 16 hour (AID 1224885). Further: nearly all actives have a fitted effect of over 50% in size. Further: potency means the concentration at half of the fitted maximal effect. The method in brief:
(§3)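 HepG2 cells (600/well) were dispensed with RealTime-Glo reagents, incubated 5 h at 37 °C, then treated with compounds in DMSO for up to 40 h. Nonlytic NanoLuc luminescence reflecting viable cells was read at each stated time point.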

The nature of experiment [5]: qHTS RealTime-Glo MT Cell Viability Assay in HEK293 cells - 24 hour (AID 1224886). Further: nearly all actives have a fitted effect of over 50% in size. Further: potency means the concentration at half of the fitted maximal effect. On activity change, negative = cytotoxicity: top concentration of the series differs between compounds. The method, boiled down: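 HEK293 cells seeded with NanoLuc/prosubstrate reagent, rested 5 h at 37 C, then dosed and kept at 37 C up to 40 h. Nonlytic real-time luminescence from viable cells read at 0, 8, 16, 24, 32 and 40 h.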
Experiment [6] in a line: qHTS RealTime-Glo MT Cell Viability Assay in HEK293 cells - 8 hour (AID 1224887). Further: nearly all actives have a fitted effect of over 50% in size. Further: potency means the concentration at half of the fitted maximal effect. On activity change, negative = cytotoxicity: top concentration of the series differs between compounds. The method in brief:
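Cells were seeded together with NanoLuc luciferase and a prosubstrate that viable cells reduce to a luciferase substrate. After a 5 h incubation at 37 C/5% CO2, compounds were added and luminescence was measured repeatedly during 40 h of treatment.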

Experiment [7] can be described thus: A CellTox Green Cytotoxicity Assay to monitor cytotoxicity in HEK293 cells - 16 hour (AID 1224888). Further: nearly all actives have a fitted effect of over 35% in size. Further: potency means the concentration at half of the fitted maximal effect. The method in brief: as §1
A short description of experiment [8]: qHTS RealTime-Glo MT Cell Viability Assay in HepG2 cells - 0 hour (AID 1224889). Further: nearly all actives have a fitted effect of over 50% in size. Further: potency means the concentration at half of the fitted maximal effect. The method, boiled down: as §3
The nature of experiment [9]: A CellTox Green Cytotoxicity Assay to monitor cytotoxicity in HepG2 cells - 8 hour (AID 1224890). Further: nearly all actives have a fitted effect of over 45% in size. Further: potency means the concentration at half of the fitted maximal effect. The method, boiled down: as §2
A short description of experiment [10]: A CellTox Green Cytotoxicity Assay to monitor cytotoxicity in HepG2 cells - 32 hour (AID 1224883). Further: nearly all actives have a fitted effect of over 50% in size. Further: potency means the concentration at half of the fitted maximal effect. The method, boiled down:
as §2

Several values for one entry are separate records, joined by “and”; a condition that tells them apart may be missing. Equal entries are not always repeated. Records with an inconclusive call do not appear. A structure can be active in one record and inactive in another. Activity calls are given as the source filed them. The call rests on the fitted dose curve; in most records, active means well fitted curve in the direction sought with a large enough effect in the repeat runs; inconclusive means weak or mixed curves; inactive means no such curve, though single readings can be large; an effect the other way counts as inactive or inconclusive.
On the % scale 0 is the no-effect control and ±100 the full control effect.

Turning to `CSC(C)(C)/C=N/O`, the Potency result in experiment [1], in experiment [2], in experiment [3], in experiment [4], in experiment [5] and in [6] was “inactive” each time. For the same compound, the Potency entry in experiment [7], in experiment [8] and in experiment [9] was “inactive” throughout.
Consider `Cc1c([N+](=O)[O-])c(C)c([N+](=O)[O-])c(C(C)(C)C)c1[N+](=O)[O-]`, for which the Potency result in [1], in experiment [2], in experiment [3], in experiment [4], in [5] and in experiment [6] was “inactive” throughout. The Potency result in experiment [7], in [8] and in experiment [9] was “inactive” each time.
Turning to `CNC(=O)CSP(=O)(OC)OC`, the Potency entry in experiment [1], in experiment [2], in experiment [3], in [4], in experiment [5] and in experiment [6] was “inactive” throughout. The Potency result in [7], in experiment [8] and in experiment [9] was “inactive” throughout.
Regarding `Clc1c(Cl)c(Cl)c(Cl)c(Cl)c1Cl`, the cytotoxicity increase in experiment [1] is -13.5% [at 6.97 µM] (inactive); in experiment [3], -13.2% [at 6.97 µM] (inactive); in experiment [9], 1.99% [at 6.97 µM] (inactive). For the same compound, the cytotoxicity in [2] was 1.34% [at 6.97 µM] (inactive). The activity change, negative = cytotoxic in [4] was -0.903% [at 6.97 µM] (inactive). Moreover, the figures for the activity change, negative = cytotoxicity in experiment [5], in experiment [6] and in experiment [8] were 2.9% [at 6.97 µM] (inactive), 4.5% [at 6.97 µM] (inactive) and 6.05% [at 6.97 µM] (inactive), respectively. For the same compound, the activity change in experiment [7] is -13.4% [at 6.97 µM, stronger effect = higher value] (inactive).
As to `C[C@]12C/C(=C/O)C(=O)C[C@@H]1CC[C@@H]1[C@@H]2CC[C@@]2(C)[C@H]1CC[C@]2(C)O`, the Potency in [1] is 44.1 µM (active) and inactive; in [5], 49.4 µM (active) and inactive. In addition, the Potency result in experiment [2], in [3], in experiment [4], in [6], in experiment [7] and in experiment [8] was “inactive” throughout. Moreover, the Potency entry in experiment [9] was “inactive”.
As to `C=C(C)C(=O)[O][Sn]([CH2]CCC)([CH2]CCC)[CH2]CCC`, the Potency in [1] is 0.49 µM (active); in experiment [3], 11 µM (active); in [4] it was 0.436 µM (active); in experiment [5], 0.309 µM (active); in experiment [6], 0.776 µM (active); in experiment [7], 8.71 µM (active). Moreover, the Potency in [9] is 0.871 µM (active). Moreover, the Potency entry in experiment [2] and in experiment [8] was “inactive” each time.
Regarding `Brc1cccc(-c2ccccc2)c1`, the Potency in experiment [1] was 49.3 µM (active). Moreover, the Potency entry in experiment [2], in experiment [10], in experiment [4], in experiment [5], in experiment [6] and in experiment [8] was “inactive” in each case. Moreover, in experiment [9], the Potency result was “inactive”.
As to `CCCCCCCc1ccc(O)cc1`, the Potency was 43.6 µM (active) in experiment [1]; 21.9 µM (active) in experiment [10]; 12.3 µM (active) in experiment [5]; 6.17 µM (active) in [6]; 43.6 µM (active) in experiment [7]; 24.5 µM (active) in experiment [9]. The Potency result in experiment [2], in experiment [4] and in experiment [8] was “inactive” each time.
On to `CCCCc1ccccc1`, for which the Potency entry in experiment [1], in experiment [2], in experiment [3], in experiment [4], in experiment [5] and in experiment [6] was “inactive” throughout. Besides, the Potency entry in [7], in experiment [8] and in experiment [9] was “inactive” in each case.
In the case of `C#CC1(O)CCCCC1`, the Potency entry in experiment [1], in experiment [2], in [3], in experiment [4], in experiment [5] and in [6] was “inactive” throughout. For the same compound, the Potency result in experiment [7], in [8] and in experiment [9] was “inactive” in each case.
On to `CC(=O)O.CC(=O)O.CC(=O)O.CC(=O)O.CC(=O)O.CC(=O)O.CC(=O)O.O.O.[Cr].[Cr].[Cr]`, for which the Potency entry in experiment [1], in [2], in experiment [3], in experiment [4], in experiment [5] and in [6] was “inactive” throughout. The Potency entry in [7], in experiment [8] and in experiment [9] was “inactive” in each case.
With `CCCCN(CCCC)C(=S)S`, the Potency result in [1], in experiment [2], in experiment [3], in experiment [4], in experiment [5] and in experiment [6] was “inactive” throughout. The Potency entry in experiment [7], in [8] and in [9] was “inactive” in each case.
On to `N#Cc1sc2c(=O)c3ccccc3c(=O)c=2sc1C#N`, for which the Potency in experiment [1] is 13.8 µM (active); in experiment [4], 9.77 µM (active); in [5], 15.5 µM (active); in experiment [6] it was 6.92 µM (active); in experiment [7] it was 43.6 µM (active); in experiment [8] it was 21.9 µM (active). The Potency in experiment [9] is 54.9 µM (active). Besides, the Potency result in experiment [2] and in experiment [3] was “inactive” each time.
As for `CNC(=O)O/N=C(\C)C(C)S(C)(=O)=O` (stereo not given), the Potency result in experiment [1], in [2], in experiment [3], in experiment [4], in [5] and in [6] was “inactive” throughout. In addition, the Potency entry in experiment [7], in experiment [8] and in experiment [9] was “inactive” throughout.
For `CCOP(=S)(OCC)SC(CCl)N1C(=O)c2ccccc2C1=O` (stereo not given), the Potency entry in experiment [1], in experiment [2], in experiment [3], in experiment [4], in experiment [5] and in experiment [6] was “inactive” each time. Further, the Potency result in [7] and in experiment [9] was “inactive” each time.
With `COc1ccc2[nH]cc(CCN(C(C)C)C(C)C)c2c1`, the Potency entry in experiment [1], in [2], in [3], in [4], in [5] and in experiment [6] was “inactive” in each case. For the same compound, the Potency result in experiment [7], in experiment [8] and in [9] was “inactive” each time.
Take `ClC1=C(Cl)[C@]2(Cl)[C@H]3[C@H]([C@@H]4C=C[C@H]3C4)[C@@]1(Cl)C2(Cl)Cl`: the Potency is 54.9 µM (active) and 49 µM (active) in experiment [1]; 54.9 µM (active) in [3]; 49 µM (active) in experiment [4]; 43.6 µM (active) in experiment [5]; 43.6 µM (active) and 38.9 µM (active) in experiment [6]; 54.9 µM (active) and 49 µM (active) in experiment [7]. In [9], the Potency is 54.9 µM (active). Further, the Potency entry in experiment [2] and in experiment [8] was “inactive” each time.
As for `Cc1ccc([N+](=O)[O-])[c]2c1[O][Hg]2`, the Potency in [1] was 0.674 µM (active); in experiment [4], 2.39 µM (active); in experiment [5], 3.38 µM (active); in experiment [6], 3.79 µM (active); in [9], 3.79 µM (active). The Potency entry in experiment [2], in [3] and in experiment [8] was “inactive” in each case.
As to `COc1cnc(OC)n2nc(NS(=O)(=O)c3c(OCC(F)F)cccc3C(F)(F)F)nc12`, the Potency result in experiment [1], in experiment [2], in experiment [3], in experiment [4], in experiment [5] and in [6] was “inactive” in each case. Besides, the Potency result in experiment [7], in experiment [8] and in [9] was “inactive” in each case.
In the case of `COP(=O)(OC)Oc1ccc([N+](=O)[O-])cc1`, the Potency result in experiment [1], in experiment [2], in experiment [3], in experiment [4], in experiment [5] and in [6] was “inactive” each time. For the same compound, the Potency result in [7], in experiment [8] and in [9] was “inactive” in each case.
In the case of `O=Cc1ccccc1`, the Potency entry in experiment [1], in experiment [2], in experiment [3], in experiment [4], in [5] and in [6] was “inactive” throughout. Also, the Potency result in [7], in experiment [8] and in [9] was “inactive” each time.
On to `COC(=O)C(C)N(C(=O)c1ccco1)c1c(C)cccc1C` (stereo not given), for which the Potency entry in [1], in experiment [2], in experiment [3], in [4], in [5] and in experiment [6] was “inactive” in each case. Moreover, the Potency result in [7], in experiment [8] and in [9] was “inactive” each time.
